Results filed as inconclusive are left out. Where a call stands in place of a potency, no number is given. The source made the active and inactive calls. Calls follow the shape of the dose curve; as a rule, active = well fitted curve in the direction sought with a large enough effect in the signal ratio; inconclusive = small, poorly fitted or top-dose-only effect, or a change in a side signal; inactive = no such curve, though single readings can be large or run the other way; the % refers to the signal ratio.
Each compound was assayed against Tumor necrosis factor (Homo sapiens) (UniProt P01375) (assay: qHTS assay to identify small molecules that stimulate Tumor Necrosis Factor-alpha (TNF-alpha) secretion (AID 651757)). Conditions: Human cells, HTRF 665/615 ratio; series mostly up to 92.2 µM.
Tumor necrosis factor (Homo sapiens), sequence (P01375 whole entry, looked up): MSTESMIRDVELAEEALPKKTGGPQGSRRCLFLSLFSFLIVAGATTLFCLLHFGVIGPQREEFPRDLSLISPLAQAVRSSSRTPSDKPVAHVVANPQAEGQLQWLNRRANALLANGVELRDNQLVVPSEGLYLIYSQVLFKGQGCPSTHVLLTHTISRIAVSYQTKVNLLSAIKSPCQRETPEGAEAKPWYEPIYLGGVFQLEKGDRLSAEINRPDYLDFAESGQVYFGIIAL
Description: National Center for Advancing Translational Sciences [NCATS]
NIH Chemical Genomics Center [NCGC]
National Institutes of Environmental Health Sciences [NIEHS]
National Toxicology Program [NTP]
Tumor Necrosis Factor-alpha (TNF-alpha), a secreted cytokine, plays an important role in inflammatory diseases and immune disorders. TNF-alpha, a 17 kDa cytokine, is mainly secreted by activated macrophages and monocytes in response to several inflammatory and immunological stimuli. To study the effect of environmental chemicals on TNF-alpha secretion, a homogeneous TNF-alpha assay was developed using Time Resolved fluorescence (HTRF) technology based on Time Resolved Fluorescent Resonance Energy Transfer (TR-FRET) (Leister et al., Current Chemical Genomics, 5:21-29, 2011). This assay allows measuring TNF-alpha secreted from the cells in a 1536-well plate format.
THP-1 cells were dispensed at 3000 cells/5ul/well in 1536-well white solid plates. After addition of 23 nl of compound, positive controls and DMSO only, the assay plates were incubated at 37 C for 17 hrs, followed by addition of 5 uLof mixture of cryptate labeled and XL665 labeled anti-TNF-alpha antibodies. After the assay plates were incubated at room temperature for 3 hr, the plates were measured by an EnVision plate reader.

Q: How did the Potency turn out when `O=Cc1cccc(Br)c1` was run?
A: The Potency was “inactive”.

Q: With `C[C@@H]1CC2(OC[C@]3(C)O[C@H]23)O[C@H]2C[C@@]3(C)[C@@H]4CC[C@H]5C(C)(C)C(O[C@@H]6OC[C@@H](O)[C@H](O)[C@H]6O)CC[C@@]56C[C@@]46CC[C@]3(C)[C@@H]12` (stereo not given in full) as the compound, how does the Potency read?
A: Its Potency is “inactive”.

Q: How did the Potency turn out when `Cc1cccc2cccnc12` was run?
A: Its Potency is “inactive”.

Q: `OC1CCCC1` was tested. Which Potency did it give?
A: Its Potency is “inactive”.

Q: How did the Potency turn out when `Nc1cccc(S(=O)(=O)O)c1` was run?
A: Its Potency is “inactive”.

Q: For `C=CC(=O)OCCCC`, which Potency is on record?
A: The Potency was “inactive”.

Q: `C=CCn1c(=O)n(CC=C)c(=O)n(CC=C)c1=O` was tested. Which Potency did it give?
A: Its Potency is “inactive”.

Q: Which Potency does the source give for `CCOCCOCC` here?
A: Its Potency is “inactive”.

Q: With `CCOc1cccc(N)c1` as the compound, how does the Potency read?
A: The Potency was “inactive”.

Q: `CCCOCC(C)OCC(C)O` (stereo not given) was tested. Which Potency did it give?
A: Its Potency is “inactive”.

Q: For `Nc1ccccc1S(=O)(=O)O`, which Potency is on record?
A: The Potency was “inactive”.

Q: How did the Potency turn out when `CNC(=O)c1ccccc1` was run?
A: Its Potency is “inactive”.

Q: With `CC(=O)OC(C)C` as the compound, how does the Potency read?
A: Its Potency is “inactive”.

Q: With `CCC(C)=O` as the compound, how does the Potency read?
A: The Potency was “inactive”.

Q: Which Potency does the source give for `Cc1ccc(C)c(N)c1` here?
A: The Potency was “inactive”.

Q: For `CC(C)Cc1nccs1`, which Potency is on record?
A: The Potency was “inactive”.

Q: Which Potency does the source give for `C=C(C)C(=O)OCC(C)C` here?
A: Its Potency is “inactive”.

Q: `Cc1cc([N+](=O)[O-])ccc1N` was tested. Which Potency did it give?
A: Its Potency is “inactive”.

Q: `COC(=O)CCCC(=O)OC` was tested. Which Potency did it give?
A: Its Potency is “inactive”.

Q: For `CCN(Cc1ccccc1)c1ccccc1`, which Potency is on record?
A: Its Potency is “inactive”.

Q: `O=C(O)c1cc(Cl)cc(Cl)c1` was tested. Which Potency did it give?
A: The Potency was “inactive”.

Q: How did the Potency turn out when `Nc1ccc([N+](=O)[O-])c(N)c1` was run?
A: Its Potency is “inactive”.

Q: With `Cc1ccc(C(=O)O)cc1` as the compound, how does the Potency read?
A: Its Potency is “inactive”.

Q: Which Potency does the source give for `CCC(C)(C)C` here?
A: The Potency was “inactive”.

Q: Which Potency does the source give for `COc1cccc2sc(N)nc12` here?
A: Its Potency is “inactive”.

Q: How did the Potency turn out when `NC(=O)c1cccc([N+](=O)[O-])c1` was run?
A: Its Potency is “inactive”.

Q: Which Potency does the source give for `Cc1ccc(C)o1` here?
A: The Potency was “inactive”.

Q: Which Potency does the source give for `Cc1nc2ccc(Cl)cc2[nH]1` here?
A: The Potency was “inactive”.

Q: How did the Potency turn out when `CC(C)=CCC/C(C)=C/C=O` was run?
A: Its Potency is “inactive”.

Q: How did the Potency turn out when `ICCc1ccccc1` was run?
A: The Potency was “inactive”.

Q: For `BrC(Br)C(Br)Br`, which Potency is on record?
A: The Potency was “inactive”.

Q: For `NC(N)=S`, which Potency is on record?
A: The Potency was “inactive”.

Q: With `NC=O` as the compound, how does the Potency read?
A: Its Potency is “inactive”.

Q: How did the Potency turn out when `CO[Si](CCCNCCC[Si](OC)(OC)OC)(OC)OC` was run?
A: The Potency was “inactive”.

Q: How did the Potency turn out when `Clc1cc(Cl)cc(Cl)c1` was run?
A: The Potency was “inactive”.

Q: Which Potency does the source give for `CC(C)N(C)C` here?
A: Its Potency is “inactive”.

Q: Which Potency does the source give for `CC1CCC2CC1C2(C)C` (stereo not given) here?
A: The Potency was “inactive”.

Q: With `O=C(O)c1ccc(C(=O)O)cc1` as the compound, how does the Potency read?
A: The Potency was “inactive”.

Q: With `O=[N+]([O-])c1c(Cl)cc(Cl)cc1Cl` as the compound, how does the Potency read?
A: Its Potency is “inactive”.

Q: With `CNC(=O)N(c1ccccc1)c1ccccc1` as the compound, how does the Potency read?
A: Its Potency is “inactive”.
